The source of these data is PubChem BioAssay (NCI).

About 83,000 compounds went through this panel and 20% of them were active in at least one assay; those are over-represented in the sample as a whole.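 Compound tested at a single concentration for 48 hours in 96-well plates; a percent growth value below 10 was scored as active.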 Calls of active or inactive are those of the source.

The first assay has as its system SR leukemia. Description: NCI-60 one-dose screen, 48 h (100 = growth as untreated, 0 = no growth, -100 = all killed). Conditions: 10 µM.
As for `CCCCNCCc1ccccn1`, the growth was 101% (inactive). On to `CC1(C)N=C(N)N=C(N)N1c1cccc(C(=O)Nc2cccc(S(=O)(=O)F)c2)c1`, for which the growth is 104% (inactive). On the same count and under the same terms, next, `C[C@]12CC[C@@H]3C4=C(CC[C@H]3[C@@H]1CC[C@@H]2O)CC(=O)CC4`: 97.5% (inactive). Still for that read-out and setting: next, `Oc1ccccc1OB(Oc1ccccc1O)N(CCCl)CCCl`: 36.5% (inactive). Consider `NC(Cc1ccc2c(c1)OCO2)c1ccc2c(c1)OCO2` (stereo not given), for which the growth was 83.9% (inactive). Consider `COc1ccc(-c2ccc(OC)c(OC)c2OC)cc1`, for which the growth was 16.9% (inactive). Turning to `CC1(C)N=C(N)N=C(N)N1c1ccc(CCCCc2ccc(S(=O)(=O)F)cc2)c(Cl)c1`, the growth is 33.4% (inactive). Take `COc1ccc(C2=NN(c3ccccc3)C(c3sc(N(CCCl)CCCl)nc3Cl)C2)cc1` (stereo not given): the growth was 86.1% (inactive). As for `N#CC1c2ccccc2C=CN1C(=O)c1ccc(N(CCCl)CCCl)cc1` (stereo not given), the growth was 86.6% (inactive). Same read-out and setting: next, `CSc1ccccc1NP1(=O)OCC(C)([N+](=O)[O-])CO1` (stereo not given): 91.3% (inactive); `Cc1ccc(N)cc1[As]=[As]c1cc(N)ccc1C` (stereo not given): -43.7% (active); `C/C(=N/OC(=O)N(C)C)c1cc(Cl)ccc1Cl`: 90.7% (inactive). Regarding `CCC(C)[C@H]1O[C@]2(C=C[C@@H]1C)C[C@@H]1C[C@@H](C/C=C(\C)[C@@H](OC3C[C@H](OC)C(O[C@H]4C[C@H](OC)[C@@H](O)[C@H](C)O4)[C@H](C)O3)[C@@H](C)/C=C/C=C3\CO[C@@H]4[C@H](O)C(C)=C[C@@H](C(=O)O1)[C@]34O)O2` (stereo not given in full), the growth is -28.1% (active). Same read-out and setting: next, `CC1(C)N=C(N)N=C(N)N1c1ccc(CCCCc2ccc(S(=O)(=O)F)cc2)cc1`: 38% (inactive); `O=S(=O)(O)c1ccc(-c2ccc([As](=O)(O)O)cc2)cc1`: 101% (inactive); `O=C1NC(=O)C(CN2C(=O)C3(c4ccccc42)[C@H](Cl)C(=O)N3c2ccccc2)C(=O)N1` (stereo not given in full): 15.2% (inactive). For `O=[N+]([O-])c1cc([N+](=O)[O-])c(Cl)c(Cl)c1Cl`, the growth was -5% (active). Same read-out and setting: as for `C=CCC1(CC)C(=O)NC(=S)NC1=O`, the figure is 96.7% (inactive).

Take `C/C(=N/OC(=O)N(C)C)c1ccc(Cl)cc1Cl`: the growth was 87.2% (inactive). For `O=C(NCc1ccc([N+](=O)[O-])cc1)Nc1ccc(S(=O)(=O)F)cc1`, the growth is 79.1% (inactive). Still for that read-out and setting: next, `n1nc(-c2nonc2-c2nn[nH]n2)n[nH]1`: 92.5% (inactive); `CNC(=O)Oc1ccccc1-c1ccccc1`: 99% (inactive); `NC(=O)C(Cl)Cl`: 99.5% (inactive). As to `CCN(CC)c1ccc(C=C2C(=O)NC(=S)NC2=O)cc1`, the growth is -50.8% (active).

Take `[O]=[Sn]([CH]1CCCCC1)[CH]1CCCCC1`: the growth was 14.8% (inactive). As for `ClCCN(CCCl)c1nc(Cl)c(C2CC(c3ccccc3)=NN2c2ccccc2)s1` (stereo not given), the growth was 88.4% (inactive). Regarding `Cc1ccccc1O`, the growth was 128% (inactive).

For `O=[N+]([O-])c1ccccc1N1CCNCC1`, the growth was 88.5% (inactive).

With `CC(=O)Nc1ccc(C=C2C(=O)NC(=O)NC2=O)cc1`, the growth was 95.7% (inactive).

Another assay concerns RPMI-8226 leukemia. The assay is described as above. Conditions: 10 µM unless noted.
In the case of `ClCCN(CCCl)C(c1ccccc1)c1ccc(Cl)cc1` (stereo not given), the growth is 42.1% (inactive). As to `CCCCNCCc1ccccn1`, the growth is 90.2% (inactive).

For the compound `CC(=O)C1C(=O)N(C)C(=O)N(C)C1=O`, the growth was 99.7% (inactive).

`C[C@]12CC[C@@H]3C4=C(CC[C@H]3[C@@H]1CC[C@@H]2O)CC(=O)CC4`: the growth is 91.8% (inactive).

As to `Oc1ccccc1OB(Oc1ccccc1O)N(CCCl)CCCl`, the growth is 39.2% (inactive). As to `CC1(C)N=C(N)N=C(N)N1c1ccc(CCCCc2ccc(S(=O)(=O)F)cc2)c(Cl)c1`, the growth was 9.22% (active). On the same count and under the same terms, as for `N#CC1c2ccccc2C=CN1C(=O)c1ccc(N(CCCl)CCCl)cc1` (stereo not given), the figure is 69.2% (inactive); as for `CSc1ccccc1NP1(=O)OCC(C)([N+](=O)[O-])CO1` (stereo not given), 111% (inactive). The same measure, in the same setting: next, `C/C(=N/OC(=O)N(C)C)c1cc(Cl)ccc1Cl`: 97.9% (inactive); `CC1(C)N=C(N)N=C(N)N1c1ccc(CCCCc2ccc(S(=O)(=O)F)cc2)cc1`: 15.4% (inactive).

As for `Cc1ccc(C(=O)C2CN(C)CCC2(O)c2ccc(C)cc2)cc1` (stereo not given), the growth is 99.9% (inactive). The same measure, in the same setting: as for `O=S(=O)(O)c1ccc(-c2ccc([As](=O)(O)O)cc2)cc1`, the figure is 102% (inactive); as for `O=C1NC(=O)C(CN2C(=O)C3(c4ccccc42)[C@H](Cl)C(=O)N3c2ccccc2)C(=O)N1` (stereo not given in full), 63.1% (inactive); as for `O=[N+]([O-])c1cc([N+](=O)[O-])c(Cl)c(Cl)c1Cl`, 12.8% (inactive). Turning to `C/C(=N/OC(=O)N(C)C)c1ccc(Cl)cc1Cl`, the growth was 103% (inactive). On the same count and under the same terms, next, `CCC[CH2][Sn]([CH2]CCC)([CH2]CCC)[O]C(=O)CC`: -31% (active); `O=C(NCc1ccc([N+](=O)[O-])cc1)Nc1ccc(S(=O)(=O)F)cc1`: 68.9% (inactive). On to `CNC(=O)Oc1ccccc1-c1ccccc1`, for which the growth was 99.4% (inactive). Still for that read-out and setting: next, `CC1(C)N=C(N)N=C(N)N1c1ccc(OCCCCOc2ccc(S(=O)(=O)F)cc2)c(Cl)c1`: 7.96% (active). On the same count and under the same terms, as for `O=[N+]([O-])c1ccc2cnn(CSP(=S)(c3ccccc3)c3ccccc3)c2c1`, the figure is 52.3% (inactive); as for `NC(=O)C(Cl)Cl`, 105% (inactive); as for `Clc1ccc(SSC(Cl)(Cl)Cl)cc1`, 119% (inactive). Regarding `CC(=O)C1CCC2C3CC=C4CC(OC(=O)Cc5ccc(N(CCCl)CCCl)cc5)CCC4(C)C3CCC12C` (stereo not given), the growth was 73.2% (inactive). Same read-out and setting: next, `Cc1ccccc1O`: 108% (inactive); `O=[N+]([O-])c1ccccc1N1CCNCC1`: 118% (inactive). Still for that read-out and setting: next, `CC(=O)Nc1ccc(C=C2C(=O)NC(=O)NC2=O)cc1`: 98.3% (inactive).
